Reference: PubChem BioAssay AID463190 (Sanford-Burnham Center for Chemical Genomics, 2010)
Out of some 330,000 compounds screened, about 7,300 (2.2%) were called active. What follows is part of a selection rich in actives, with near analogues and random picks from the rest. Unmarked numbers belong to inactive results.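 Rule for the calls: active = inhibition of at least 40%; inactive = the rest.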

assay: growth inhibition of tim10-1 ts yeast – luminescence, uHTS, primary screen (AID 463190);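 note: mutant grown at 25 °C; 0% = DMSO wells with yeast and 100% = wells holding no yeast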; conditions: S. cerevisiae tim10-1 ts strain growth, BacTiter-Glo, 24 h; at 20 µM; hits give high values

| SMILES | inhibition |
| --- | --- |
| COc1ccc(NC(=O)c2cc3nc(-c4ccccc4)cc(C)n3n2)cc1OC | 51.1% (active) |
| COc1ccc(C(=O)NCC(=O)N/N=C/c2ccc([N+](=O)[O-])s2)cc1OC | 16.7% |
| O=C(NCc1ccc(Cl)cc1)NCc1ccc(Cl)cc1 | -35.2% |
| COc1ccc(OC)c(C2C3=C(N=c4s/c(=C\c5cccc(O)c5)c(=O)n42)c2ccccc2CC3)c1 (configuration not stated) | 22% |
| Cc1cccc(OC(C)C(=O)N2CCc3ccccc3C2)c1 (configuration not stated) | -6.4% |
| COc1cccc2c1OCC1COc3c(c(=O)n(C)c(=O)n3C)C21 (configuration not stated) | -6.86% |
| O=[N+]([O-])c1c(NCCO)cc(Sc2nc3ccccc3s2)c2nonc12 | 42.6% (active) |
| CC(C)Oc1ccc(C(CC(=O)N2CCOCC2)C(C)C)cc1 (configuration not stated) | 1.61% |
| Cc1ccc2c(c1)nnc1nnc(SCC(=O)O)n12 | -10.5% |
| FC(F)(F)c1cccc(NC(=S)Nc2cccc(Cl)c2)c1 | 48.1% (active) |
| O=C(CSc1ccc(-c2ccco2)nn1)Nc1cccc(F)c1 | 3.73% |
| Cc1nc(NC(=O)CCC(=O)O)sc1C(=O)N(C)C | 3.6% |
| O=c1oc(-c2ccco2)nc2sc3c(c12)CCCCC3 | 41.5% (active) |
| CCCc1cc(C(=O)Nc2ccc(Cl)cn2)cs1 | 27.7% |
| CN1C(=O)[C@H]2[C@@H](/C=C/c3ccccc3)N3C(=O)CN(Cc4ccc(-c5ccccc5)cc4)C(=O)[C@@]3(C)[C@H]2C1=O | 1.58% |
| CC(C)(C)OC(=O)C1=C(CO)CS[C@@H]2[C@H](NC(=O)Cc3ccccc3)C(=O)N12 | 9.18% |
| O=C(N/N=C/c1cccc(OCc2ccccc2)c1)c1ccc(Br)o1 | 27.9% |
| O=C(Cc1nc2ccccc2[nH]c1=O)c1ccc(Cl)cc1 | 5.58% |
| O=C(CNS(=O)(=O)c1ccccc1)NCC(=O)OCc1ccccc1F | 9.03% |
| CCCCCCC(O)(CCN1CCCCC1)c1ccccc1 (configuration not stated) | 7.54% |
| CC(=O)O[C@H]1c2ccccc2-c2ccccc2[C@@H]1OC(C)=O | 4.4% |
| O=c1oc(-c2ccccc2NS(=O)(=O)c2ccc(Cl)cc2)nc2ccccc12 | 39.6% |
| Cc1ccc2[nH]c(C)c(CCNC(=O)NC3CCCCC3)c2c1 | 11.4% |
| CCCc1[nH]nc2c1C(c1ccc(OC(=O)c3ccco3)cc1)C(C#N)=C(N)O2 (configuration not stated) | 8.03% |
| CC(C)(C)c1ccc(CN2C(=O)c3ccccc3S2(=O)=O)cc1 | 15% |
| O=C(NC1(C(F)(F)F)NC(=O)N(Cc2cccnc2)C1=O)c1ccccc1Cl (configuration not stated) | 9.72% |
| COc1ccc(C)cc1Nc1n[n+](-c2ccccc2)c(-c2cccc(Cl)c2Cl)s1 | 22.9% |
